From PubChem
The list is not random: actives were taken first. Their share in the collection is about 0.59%.
LDHA block = LDHA (human) enzyme inhibition. AID 1347041. 480,000 tested, 0.15% active. purified LDHA, NADH/diaphorase-resazurin fluorescence; stronger effect = lower value. activity change, % (values are at about 110 or 230 µM); in the data active = activity change below about -30%; inconclusive = mostly about -25% to -30%;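 note: plate controls were DMSO wells for no effect and wells without enzyme for full effect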
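Remaining NADH was detected by diaphorase (0.133 mg/mL) converting 37 µM resazurin to fluorescent resorufin, read at 0 and 20 minutes. The preceding 5-minute room-temperature reaction used 2 nM LDHA, 0.2 mM sodium pyruvate and 0.06 mM NADH at pH 7.4.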
PTHR1 agonist = activates the human parathyroid hormone receptor PTHR1 | Q03431 | HEK293 GP2 PTHR1 cells, GloSensor cAMP luminescence, 1 h | Potency, µM (top dose mostly 115 µM), without a hit: at the top dose activation, usual class: activators | 410,000 tested, 0.075% active; note: potency is the fitted concentration of half-maximal effect; nearly all actives have a fitted effect of over 55% in size
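HEK-293-derived GP2 cells expressing PTHR1 and a GloSensor cAMP reporter, 3,000/well, plated overnight, given luciferin plus IBMX (each 0.5 mM as added) for 1 h at 37 °C, then compound for 1 h at 37 °C. Luminescence was read after 15 min at room temperature.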
Vif-A3G inh = blocks the Vif interaction with human APOBEC3G | Q9HC16 | HeLa A3G-eYFP + Vif (tagged APOBEC3G with the HIV-1 protein that degrades it), YFP fluorescence, overnight | Potency, µM (doses to about 46.1 µM), for inactives: at the highest dose activity, negative = active, hits mostly inhibitors | 410,000 tested, 0.076% active | AID 602310; note: potency is the fitted concentration of half-maximal effect; % is set by controls: 0 for no effect and ±100 for the full control effect; nearly all actives have a fitted effect of over 60% in size
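Read-out is eYFP fluorescence (Ex 488/Em 500-530) from Vif-expressing HeLa A3G-eYFP cells; more signal means A3G escaped Vif-mediated degradation. Cells plated overnight, compound pinned in, incubated overnight at 37 deg C.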
PINK1 modulator = changes PINK1 expression. PINK1 immunofluorescence, high-content cytometry, 24 h. Potency, µM (highest dose often 76.6 µM), for inactives: at the highest dose activation (PINK1 increase), most hits filed as activators. 410,000 tested, 0.2% active; active = well fitted activation curve with a large enough effect; inconclusive = small, poorly fitted or top-dose-only effect; cell line not stated here; note: potency is the fitted concentration of half-maximal effect; % of control where 0% means no effect; nearly all actives have a fitted effect of over 65% in size
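Cells are seeded, rested 12 hours, then given compound at five concentrations or DMSO for 24 hours. After fixation, blocking and antibody staining, PINK1 amount and mitochondrial localization are scored; CCCP serves as control.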
mIDH1 inhibitor = blocks human mutant IDH1 R132H enzyme; O75874; IDH1-R132H enzyme, NADPH consumption, diaphorase/resazurin fluorescence; Potency, µM (highest dose often 76.6 µM), for inactives: at the top dose activity change, negative = inhibition, actives largely listed as inhibitors; 390,000 tested, 0.093% active; AID 602179; note: potency is the fitted concentration of half-maximal effect; % is set by controls: 0 for no effect and ±100 for the full control effect; nearly all actives have a fitted effect of over 65% in size
Target sequence (O75874 whole entry R132H, stated change not applied): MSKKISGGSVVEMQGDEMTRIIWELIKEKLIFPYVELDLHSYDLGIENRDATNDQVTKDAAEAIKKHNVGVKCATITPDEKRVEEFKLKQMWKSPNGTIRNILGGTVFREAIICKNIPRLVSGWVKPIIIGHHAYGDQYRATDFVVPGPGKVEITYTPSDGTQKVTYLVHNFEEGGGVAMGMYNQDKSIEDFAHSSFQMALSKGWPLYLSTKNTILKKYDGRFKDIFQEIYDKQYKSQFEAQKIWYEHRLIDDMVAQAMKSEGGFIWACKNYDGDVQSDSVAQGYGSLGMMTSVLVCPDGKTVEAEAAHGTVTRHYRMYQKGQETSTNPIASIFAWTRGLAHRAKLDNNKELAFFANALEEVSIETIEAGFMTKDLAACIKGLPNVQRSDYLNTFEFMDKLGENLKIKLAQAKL
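IDH1-R132H (0.5 ug/mL dispensed) in pH 7.5 Tris buffer was preincubated 30 min with compound, then given a substrate mix of 0.016 mM NADPH and 2 mM alpha-KG for 80 min at room temperature; remaining NADPH was read by diaphorase/resazurin fluorescence.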
Vif-A3F inh = blocks the Vif interaction with APOBEC3F. 390,000 tested, 0.2% active. HeLa A3F-eYFP + Vif (tagged APOBEC3F with the HIV-1 protein that degrades it), YFP fluorescence increase. Potency, µM (doses to about 46.1 µM), for inactives: at the top dose activity, negative = active; note: potency is the fitted concentration of half-maximal effect; % of control where 0% means no effect; nearly all actives have a fitted effect of over 65% in size
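Fluorescence increase (Ex 488/Em 500-530) after overnight compound treatment at 37 deg C flags inhibition of Vif-driven A3F-eYFP loss in stable HeLa A3F-eYFP/Vif cells seeded overnight beforehand.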
* = called active by the depositor; i = inactive; ? = inconclusive; · = not tested or not shown; [ ] = another dose, or the depositor's remark. Unless noted, calls come from the whole dose curve; as a rule, active = well fitted curve in the direction sought with a large enough effect; inconclusive = small, poorly fitted or top-dose-only effect, or another doubt; inactive = no such curve, though single readings can be large; an effect the other way counts as inactive or inconclusive.

SMILES	LDHA block	PTHR1 agonist	Vif-A3G inh	PINK1 modulator	mIDH1 inhibitor	Vif-A3F inh
CC(C)(C)c1ccc(C(=O)C[n+]2ccccc2Cl)cc1	-52*	·	3%	1%	·	·
O=C(NCc1ccc2c(c1)OCO2)c1cccc(S(=O)(=O)N2CCc3ccccc3C2)c1	4	·	·	·	·	·
O=C(Oc1ccc2ccccc2c1)c1ccco1	-5	i	-3%	-3%	13%	1%
c1ccc(OCCOCCN2CCOCC2)cc1	-3	i	0%	1%[38.3 µM]	1%	0%
O=C1/C(=C/c2ccc(N3CCCC3)cc2)NC(=S)N1C1CC1	4	-27%	5.6µM*	?	3%	11µM*
NC(=O)c1ccccc1OCc1coc(-c2ccccc2)n1	-2	·	·	·	·	·
CCc1ccccc1N(C)S(=O)(=O)c1ccc2[nH]cc(C(=O)O)c(=O)c2c1	-42*	-2%	-4%	-1%	2%	2%
CC(C)(C)c1ccccc1OCCCCCn1ccnc1	-19	-20%	6%	?	15%	?
CCCCCCCCSCCCCCCCO	5	·	·	·	·	·
O=C(O)c1cnc(-c2ccccc2)nc1Sc1ccccc1	-40*	-2%[57.5 µM]	0%	-2%	-4%	-6%
Cc1nn(C(=O)COc2ccccc2)c(C)c1S(=O)(=O)N1CCc2ccccc2C1	6	·	·	·	·	·
COc1cc(Cl)cc(C(c2c(C(=O)O)[nH]c3ccccc23)c2c(C(=O)O)[nH]c3ccccc23)c1O	3	i	2%	2%	-4%	10%
CCOCCCNC(=O)CSCc1nc(-c2ccc(C)cc2)oc1C	-34*	·	·	·	·	·
O=C(NCCc1cccs1)c1ccc(Cl)cc1	-10	-56%	1%	2%	4%	-6%
O=C1/C(=C\c2cccc(O)c2O)SC(=S)N1Cc1ccccc1	9	-32%	-12%	?	-9%	0%
Cc1ccc(NC(=S)NNc2ncc(C(F)(F)F)cc2Cl)c(C)c1	-4	i	-3%	7%	-3%	9%
CCS(=O)(=O)N1CCC(NC(=O)c2ccccc2C(=O)c2ccc(Cl)cc2)CC1	-31*	·	·	·	·	·
O=C(N/N=C/c1ccc(Br)cc1)c1ccc(Br)o1	-32*	-44%	0%	1%	2%	-10%
CS(=O)(=O)N1CCC(NC(=O)c2ccccc2C(=O)c2ccccc2)CC1	-1	·	·	·	·	·
COc1ccc2oc(=Nc3ccccc3)c(-c3nc4ccccc4[nH]3)cc2c1	-2	-28%	-28%	-1%	-1%	11µM*
COC(=O)C1=C(COc2ccc(F)cc2)NC(=O)NC1c1ccc(C)cc1C (stereo not drawn)	-1	i	0%	11µM*	0%	-2%
CC1(C)O[C@@H]2C[C@H]3[C@@H]4CCC5=CC(=O)C=C[C@]5(C)[C@@]4(F)[C@@H](O)C[C@]3(C)[C@]2(C(=O)CO)O1	-4	-9%	-2%	6%	-13%	0%
CCN(CC)S(=O)(=O)c1cccc(NC(=O)C2SC(=Nc3ccc(C)cc3C)C(C(=O)NCC3CCCO3)=C2N)c1 (stereo not drawn)	0	10%[57.5 µM]	-1%	25µM*	6%	-7%
O=C(CNc1ccc(C(F)(F)F)cc1)Nc1cccc(S(=O)(=O)N2CCCC2)c1	0	-60%	-1%	4%	-3%	-3%
O=c1[nH]c(/C=C/c2ccccc2F)nc2ccccc12	-3	-19%	?	9%	-4%	-8%
SMILES	LDHA block	PTHR1 agonist	Vif-A3G inh	PINK1 modulator	mIDH1 inhibitor	Vif-A3F inh
O=C(NC1CCCCC1)c1sc(=S)n2c1[nH]c(=O)c1ccccc12	-7	-19%[57.5 µM]	1%	25µM*	8%	4%
Cc1nc2nc(N(Cc3ccc(Cl)cc3)C(=O)c3ccco3)[nH]n2c(=O)c1Cc1ccccc1	4	·	·	·	·	·
CCCCN1C(=O)/C(=C/C=C2/CC(C)(C)CN2C)SC1=S	5	-18%	3.5µM*	13%	1%	?
COc1ccc(-c2c(NC(=O)C(C)C)oc3c(C)cccc3c2=O)cc1OC	0	·	·	·	·	·
CCCCCCCCCc1nc2sc3c(c2c(=O)n1NC(=O)c1ccc([N+](=O)[O-])cc1)CC(C)(C)OC3	8	i	-11%	13µM*	2%	?
Fc1ccc(N2CCN(Cc3ccccn3)CC2)cc1	-31*	i	-2%	0%	0%	9%
C[n+]1ccc(/C=C/c2ccc(Br)cc2)cc1	-32*	-12%	3%	?	3%	0%
O=c1c2ccc(F)cc2sn1-c1ccccc1	-13	-84%	-13%	9%	-4%	-25%
COc1ccc2c(C)cc(SCC#N)nc2c1	0	i	?	2%[38.3 µM]	0%	22µM*
CCOC(=O)CSC(C(N)=O)c1ccccc1 (stereo not drawn)	2	·	·	·	·	·
Cc1ccc(NC(=O)c2nn(Cc3ccccc3)c(=O)c3ccccc23)cc1F	3	·	·	·	·	·
CN1CC(c2ccccc2)C2(SC(=S)N(Cc3ccco3)C2=O)C12C(=O)Nc1ccccc12 (stereo not drawn)	-9	-15%	0%	8%[38.3 µM]	-1%	0%
CCCCCN1CC(=O)N2Cc3[nH]c4ccccc4c3C[C@H]2C1=O	-8	i	1%	0%	-1%	-7%
Nc1ccccc1C=C1Cc2ccccc2C1=O	-1	-2%	?	-1%	0%	6.3µM*
N#C/C(=C(/O)c1ccc2c(c1)OCO2)c1nc2cc(C(F)(F)F)ccc2s1	-2	-30%	2%	14µM*	-9%	11%
CC(Sc1nc(CN2CCOCC2)nc2ccccc12)C(=O)Nc1ccc(F)cc1F (stereo not drawn)	-33*	·	·	·	·	·
CCNC(=O)c1cc(-c2ccc(OC)cc2OC)nc2ccccc12	18	·	·	·	·	·
COc1ccc(C(=O)CSC#N)cc1	3	·	·	·	·	·
CC(Oc1ccccc1)C(=O)Nc1nnc2n1CCS2 (stereo not drawn)	4	32µM*	4%	-1%	6%	-3%
Cc1ccc(NC(=O)c2ccc(NCCCN3CCC(C)CC3)c([N+](=O)[O-])c2)cc1F	-13	i	-26%	?	-1%	10µM*
Cc1ccc(NC(=O)c2ccccc2NS(=O)(=O)c2ccc(Cl)s2)cc1S(=O)(=O)N1CCOCC1	-3	-21%	-2%	40µM*	-13%	-5%
COc1cc(/C=C(\C#N)C(=O)c2ccc(O)c(O)c2)cc(I)c1O	-44*	i	-12%	0%	4%	?
